The text below walks through data of ChEMBL document CHEMBL2218924, “A broad activity screen in support of a chemogenomic map for kinase signalling research and drug discovery” (Biochem J, 2013).

The target in assay [1] is T1, Ephrin type-A receptor 3 (Homo sapiens) (UniProt P29320).
T1 sequence (whole entry): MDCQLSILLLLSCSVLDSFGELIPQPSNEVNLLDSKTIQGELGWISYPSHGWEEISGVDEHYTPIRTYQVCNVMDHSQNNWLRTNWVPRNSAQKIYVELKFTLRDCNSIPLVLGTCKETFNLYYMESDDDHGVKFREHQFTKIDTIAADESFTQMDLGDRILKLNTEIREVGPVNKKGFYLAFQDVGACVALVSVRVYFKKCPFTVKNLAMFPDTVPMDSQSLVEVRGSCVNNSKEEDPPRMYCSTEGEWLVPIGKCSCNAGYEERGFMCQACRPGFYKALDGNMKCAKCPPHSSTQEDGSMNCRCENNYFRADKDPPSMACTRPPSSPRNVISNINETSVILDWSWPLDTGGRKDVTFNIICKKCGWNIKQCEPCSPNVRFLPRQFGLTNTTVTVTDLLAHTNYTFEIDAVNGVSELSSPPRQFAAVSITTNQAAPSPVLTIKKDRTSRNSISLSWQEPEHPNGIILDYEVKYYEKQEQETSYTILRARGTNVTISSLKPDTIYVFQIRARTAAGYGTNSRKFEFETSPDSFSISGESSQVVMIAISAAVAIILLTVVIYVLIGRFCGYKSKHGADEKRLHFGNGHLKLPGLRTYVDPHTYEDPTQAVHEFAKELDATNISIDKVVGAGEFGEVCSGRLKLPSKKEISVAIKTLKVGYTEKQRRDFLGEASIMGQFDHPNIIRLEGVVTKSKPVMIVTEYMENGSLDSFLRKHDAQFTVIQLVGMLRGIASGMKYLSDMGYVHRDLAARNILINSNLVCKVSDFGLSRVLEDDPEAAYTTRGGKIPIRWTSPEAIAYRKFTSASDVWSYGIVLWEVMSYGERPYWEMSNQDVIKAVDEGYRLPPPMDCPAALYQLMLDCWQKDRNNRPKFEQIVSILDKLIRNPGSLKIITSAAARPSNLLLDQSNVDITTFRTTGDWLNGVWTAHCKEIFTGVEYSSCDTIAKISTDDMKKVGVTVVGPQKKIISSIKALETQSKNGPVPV
Particulars: at 10 µM; call rule not given here.

Assay [2] addresses Ephrin type-A receptor 4 (Homo sapiens) (UniProt P54764). Particulars: at 10 µM.
Assay [3] deals with Ephrin type-A receptor 5 (Homo sapiens) (UniProt P54756). Conditions: at 10 µM.
Ephrin type-A receptor 5 (Homo sapiens), sequence (P54756 whole entry): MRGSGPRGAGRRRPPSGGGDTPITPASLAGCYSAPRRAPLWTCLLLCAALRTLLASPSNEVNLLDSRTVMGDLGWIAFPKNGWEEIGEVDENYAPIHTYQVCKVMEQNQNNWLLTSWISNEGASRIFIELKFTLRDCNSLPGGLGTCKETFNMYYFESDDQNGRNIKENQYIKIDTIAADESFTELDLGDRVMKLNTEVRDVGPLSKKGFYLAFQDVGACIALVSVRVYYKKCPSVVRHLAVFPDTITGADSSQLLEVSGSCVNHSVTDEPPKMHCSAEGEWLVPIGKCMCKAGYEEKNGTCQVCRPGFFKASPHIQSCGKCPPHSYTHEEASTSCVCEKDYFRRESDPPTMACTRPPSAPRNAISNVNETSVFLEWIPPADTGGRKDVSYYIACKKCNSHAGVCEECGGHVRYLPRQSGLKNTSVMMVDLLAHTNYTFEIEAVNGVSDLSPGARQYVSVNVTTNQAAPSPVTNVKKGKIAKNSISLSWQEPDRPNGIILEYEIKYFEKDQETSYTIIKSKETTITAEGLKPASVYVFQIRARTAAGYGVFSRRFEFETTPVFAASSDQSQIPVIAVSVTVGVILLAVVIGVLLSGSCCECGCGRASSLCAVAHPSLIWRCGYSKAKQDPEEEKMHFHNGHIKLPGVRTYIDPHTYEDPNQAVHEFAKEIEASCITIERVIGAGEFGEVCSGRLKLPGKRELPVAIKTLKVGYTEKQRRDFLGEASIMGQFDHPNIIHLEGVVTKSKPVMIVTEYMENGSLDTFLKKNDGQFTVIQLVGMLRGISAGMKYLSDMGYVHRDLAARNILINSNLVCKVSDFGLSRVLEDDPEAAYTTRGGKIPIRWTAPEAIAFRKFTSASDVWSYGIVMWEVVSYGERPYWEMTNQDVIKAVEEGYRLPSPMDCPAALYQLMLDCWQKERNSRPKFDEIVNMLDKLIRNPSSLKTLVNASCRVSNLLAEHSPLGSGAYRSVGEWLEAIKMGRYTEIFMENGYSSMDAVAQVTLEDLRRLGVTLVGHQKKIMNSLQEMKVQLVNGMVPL
In assay [4] the target is Ephrin type-A receptor 7 (Homo sapiens) (UniProt Q15375). Particulars: at 1 µM.
Ephrin type-A receptor 7 (Homo sapiens), sequence (Q15375 28-998 limits assumed): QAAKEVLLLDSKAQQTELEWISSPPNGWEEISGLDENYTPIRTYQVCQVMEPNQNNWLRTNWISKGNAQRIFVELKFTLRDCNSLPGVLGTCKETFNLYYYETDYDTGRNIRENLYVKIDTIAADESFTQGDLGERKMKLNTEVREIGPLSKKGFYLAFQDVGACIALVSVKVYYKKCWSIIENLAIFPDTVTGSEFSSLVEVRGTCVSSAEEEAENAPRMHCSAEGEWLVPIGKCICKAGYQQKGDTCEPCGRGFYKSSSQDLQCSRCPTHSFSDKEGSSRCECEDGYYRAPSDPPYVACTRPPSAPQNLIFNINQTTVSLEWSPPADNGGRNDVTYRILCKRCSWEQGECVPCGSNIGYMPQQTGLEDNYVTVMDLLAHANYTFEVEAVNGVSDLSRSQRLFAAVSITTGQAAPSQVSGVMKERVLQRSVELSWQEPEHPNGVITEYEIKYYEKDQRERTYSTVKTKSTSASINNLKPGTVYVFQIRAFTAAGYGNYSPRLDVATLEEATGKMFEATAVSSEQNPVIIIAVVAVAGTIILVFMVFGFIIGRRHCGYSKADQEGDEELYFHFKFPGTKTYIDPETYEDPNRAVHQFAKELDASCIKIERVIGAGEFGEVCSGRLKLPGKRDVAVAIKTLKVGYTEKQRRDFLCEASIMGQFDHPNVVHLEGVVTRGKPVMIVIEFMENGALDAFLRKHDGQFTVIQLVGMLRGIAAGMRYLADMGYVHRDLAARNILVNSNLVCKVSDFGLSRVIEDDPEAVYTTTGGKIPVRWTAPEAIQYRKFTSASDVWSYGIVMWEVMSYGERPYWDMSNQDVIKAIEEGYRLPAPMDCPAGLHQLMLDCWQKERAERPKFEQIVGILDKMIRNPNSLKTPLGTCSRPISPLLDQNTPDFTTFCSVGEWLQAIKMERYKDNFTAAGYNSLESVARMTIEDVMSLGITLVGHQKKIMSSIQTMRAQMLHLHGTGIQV
Assay [5] has the same target. Conditions: at 10 µM.
Assay [6] deals with T2, Ephrin type-A receptor 8 (Homo sapiens) (UniProt P29322).
T2 sequence (whole entry): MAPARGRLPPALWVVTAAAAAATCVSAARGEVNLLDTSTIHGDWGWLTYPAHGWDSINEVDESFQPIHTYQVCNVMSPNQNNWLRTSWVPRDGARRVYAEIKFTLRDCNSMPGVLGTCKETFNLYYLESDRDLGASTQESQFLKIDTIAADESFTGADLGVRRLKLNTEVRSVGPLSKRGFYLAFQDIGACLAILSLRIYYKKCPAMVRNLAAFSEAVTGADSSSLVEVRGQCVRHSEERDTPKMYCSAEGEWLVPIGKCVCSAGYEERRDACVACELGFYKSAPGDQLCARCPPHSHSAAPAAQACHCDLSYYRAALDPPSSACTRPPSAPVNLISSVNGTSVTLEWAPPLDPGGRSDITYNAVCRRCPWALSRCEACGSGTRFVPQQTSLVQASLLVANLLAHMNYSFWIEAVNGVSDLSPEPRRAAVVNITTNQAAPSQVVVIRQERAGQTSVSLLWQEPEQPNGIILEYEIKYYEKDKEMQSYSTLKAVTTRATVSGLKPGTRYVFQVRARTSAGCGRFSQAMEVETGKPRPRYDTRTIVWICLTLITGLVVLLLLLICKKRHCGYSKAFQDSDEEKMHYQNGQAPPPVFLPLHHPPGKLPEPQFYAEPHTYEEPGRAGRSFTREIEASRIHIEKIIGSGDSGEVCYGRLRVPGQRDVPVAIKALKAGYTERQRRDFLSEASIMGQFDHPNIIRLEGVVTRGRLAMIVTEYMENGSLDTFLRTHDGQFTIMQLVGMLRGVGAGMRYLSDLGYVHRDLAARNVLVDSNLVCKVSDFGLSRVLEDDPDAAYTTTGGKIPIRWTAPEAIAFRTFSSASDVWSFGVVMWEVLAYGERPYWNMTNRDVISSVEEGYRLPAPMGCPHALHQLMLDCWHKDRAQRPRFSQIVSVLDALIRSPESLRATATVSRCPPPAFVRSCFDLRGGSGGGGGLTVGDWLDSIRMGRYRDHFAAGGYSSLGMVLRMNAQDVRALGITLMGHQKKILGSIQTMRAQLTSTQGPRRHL
Conditions: at 1 µM.

For assay [7], the target named is T2, Ephrin type-A receptor 8 (Homo sapiens). Conditions: at 10 µM.
The target of assay [8] is T3, Ephrin type-B receptor 1 (Homo sapiens) (UniProt P54762).
T3 sequence (whole entry): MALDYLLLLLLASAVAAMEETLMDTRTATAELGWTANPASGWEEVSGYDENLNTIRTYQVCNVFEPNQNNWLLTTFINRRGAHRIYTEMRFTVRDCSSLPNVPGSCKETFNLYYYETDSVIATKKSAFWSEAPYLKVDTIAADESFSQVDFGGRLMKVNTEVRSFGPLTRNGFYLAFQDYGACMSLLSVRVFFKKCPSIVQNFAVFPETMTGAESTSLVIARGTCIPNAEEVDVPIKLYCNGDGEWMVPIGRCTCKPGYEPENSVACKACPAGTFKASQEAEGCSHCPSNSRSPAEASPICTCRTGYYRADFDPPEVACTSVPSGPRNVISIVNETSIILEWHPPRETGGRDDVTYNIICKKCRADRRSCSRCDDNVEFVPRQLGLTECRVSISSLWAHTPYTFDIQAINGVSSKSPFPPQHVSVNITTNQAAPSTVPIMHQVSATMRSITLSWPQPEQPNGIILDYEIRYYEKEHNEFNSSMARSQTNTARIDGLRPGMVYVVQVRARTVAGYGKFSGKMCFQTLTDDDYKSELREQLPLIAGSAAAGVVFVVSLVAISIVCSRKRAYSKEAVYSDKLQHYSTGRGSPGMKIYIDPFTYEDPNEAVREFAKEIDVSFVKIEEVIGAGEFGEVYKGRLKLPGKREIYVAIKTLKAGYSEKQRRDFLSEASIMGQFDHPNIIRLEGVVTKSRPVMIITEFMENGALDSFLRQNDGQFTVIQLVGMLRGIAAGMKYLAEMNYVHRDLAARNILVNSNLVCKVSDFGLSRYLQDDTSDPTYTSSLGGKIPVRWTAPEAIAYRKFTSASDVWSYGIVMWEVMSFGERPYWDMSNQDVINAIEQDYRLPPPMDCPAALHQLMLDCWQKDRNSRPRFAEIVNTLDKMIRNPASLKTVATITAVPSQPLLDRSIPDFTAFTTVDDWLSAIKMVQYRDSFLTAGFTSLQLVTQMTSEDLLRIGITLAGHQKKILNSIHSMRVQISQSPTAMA
Conditions: at 1 µM.

In assay [9] the target is T3, Ephrin type-B receptor 1 (Homo sapiens). Conditions: at 10 µM.
Assay [10] concerns the target T4, Ephrin type-B receptor 2 (Homo sapiens) (UniProt P29323).
T4 sequence (whole entry): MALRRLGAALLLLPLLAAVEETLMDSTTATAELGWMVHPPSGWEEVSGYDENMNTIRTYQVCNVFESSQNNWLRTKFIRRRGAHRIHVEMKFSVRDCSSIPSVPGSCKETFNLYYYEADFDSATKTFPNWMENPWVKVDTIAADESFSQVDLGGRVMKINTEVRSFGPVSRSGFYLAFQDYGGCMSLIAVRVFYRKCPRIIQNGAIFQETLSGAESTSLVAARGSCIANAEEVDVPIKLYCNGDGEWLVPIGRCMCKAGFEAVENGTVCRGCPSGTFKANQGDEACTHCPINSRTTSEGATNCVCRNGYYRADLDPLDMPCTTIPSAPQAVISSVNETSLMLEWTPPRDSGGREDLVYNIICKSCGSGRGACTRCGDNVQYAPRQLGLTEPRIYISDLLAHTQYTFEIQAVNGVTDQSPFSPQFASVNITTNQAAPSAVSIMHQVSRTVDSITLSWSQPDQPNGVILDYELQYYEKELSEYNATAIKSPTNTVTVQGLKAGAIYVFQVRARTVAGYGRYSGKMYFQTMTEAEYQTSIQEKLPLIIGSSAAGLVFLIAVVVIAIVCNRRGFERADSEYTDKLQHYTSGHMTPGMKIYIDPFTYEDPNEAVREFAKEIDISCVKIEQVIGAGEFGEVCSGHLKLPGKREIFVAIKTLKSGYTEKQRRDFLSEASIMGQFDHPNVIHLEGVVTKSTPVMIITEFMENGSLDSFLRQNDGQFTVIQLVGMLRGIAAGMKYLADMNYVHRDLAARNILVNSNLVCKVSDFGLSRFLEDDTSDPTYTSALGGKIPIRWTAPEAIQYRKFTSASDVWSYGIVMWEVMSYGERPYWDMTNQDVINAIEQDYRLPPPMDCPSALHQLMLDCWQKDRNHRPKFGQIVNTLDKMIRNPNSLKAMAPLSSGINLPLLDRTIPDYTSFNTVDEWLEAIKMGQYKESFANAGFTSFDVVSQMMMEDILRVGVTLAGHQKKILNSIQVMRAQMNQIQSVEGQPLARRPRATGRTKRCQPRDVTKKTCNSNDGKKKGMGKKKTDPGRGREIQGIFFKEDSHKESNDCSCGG
Conditions: at 10 µM.

For assay [11], the target named is T5, Ephrin type-B receptor 3 (Homo sapiens) (UniProt P54753).
T5 sequence (whole entry): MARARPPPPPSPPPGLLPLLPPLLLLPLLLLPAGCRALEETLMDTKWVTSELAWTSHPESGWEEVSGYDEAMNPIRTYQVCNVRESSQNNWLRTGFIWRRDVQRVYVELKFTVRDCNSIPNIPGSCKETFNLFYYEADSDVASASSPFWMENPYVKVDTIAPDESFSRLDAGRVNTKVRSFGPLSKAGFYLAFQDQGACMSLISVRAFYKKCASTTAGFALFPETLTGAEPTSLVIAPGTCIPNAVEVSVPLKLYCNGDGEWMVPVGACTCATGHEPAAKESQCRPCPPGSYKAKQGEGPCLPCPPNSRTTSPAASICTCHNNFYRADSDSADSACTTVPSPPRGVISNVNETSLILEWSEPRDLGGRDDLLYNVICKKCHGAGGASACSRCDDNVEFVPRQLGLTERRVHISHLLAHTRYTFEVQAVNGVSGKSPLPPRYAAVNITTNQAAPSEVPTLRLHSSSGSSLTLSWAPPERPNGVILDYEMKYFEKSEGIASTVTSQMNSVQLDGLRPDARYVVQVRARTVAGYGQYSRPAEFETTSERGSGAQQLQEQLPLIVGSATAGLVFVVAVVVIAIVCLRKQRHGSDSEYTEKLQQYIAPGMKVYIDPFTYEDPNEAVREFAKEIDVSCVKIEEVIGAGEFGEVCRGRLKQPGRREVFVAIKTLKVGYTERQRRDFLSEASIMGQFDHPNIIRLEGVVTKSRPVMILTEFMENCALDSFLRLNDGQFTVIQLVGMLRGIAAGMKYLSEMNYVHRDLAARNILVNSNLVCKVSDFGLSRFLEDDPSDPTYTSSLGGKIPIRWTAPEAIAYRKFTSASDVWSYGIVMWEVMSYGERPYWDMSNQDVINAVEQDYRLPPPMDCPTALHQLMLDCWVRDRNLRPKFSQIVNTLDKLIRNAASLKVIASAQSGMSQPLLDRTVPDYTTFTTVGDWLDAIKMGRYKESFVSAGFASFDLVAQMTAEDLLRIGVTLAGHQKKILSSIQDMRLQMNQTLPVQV
Conditions: at 1 µM.

For assay [12], the target named is T5, Ephrin type-B receptor 3 (Homo sapiens). Conditions: at 10 µM.
The target of assay [13] is Receptor tyrosine-protein kinase erbB-4 (Homo sapiens) (UniProt Q15303). Particulars: at 1 µM.
Receptor tyrosine-protein kinase erbB-4 (Homo sapiens), sequence (Q15303 whole entry): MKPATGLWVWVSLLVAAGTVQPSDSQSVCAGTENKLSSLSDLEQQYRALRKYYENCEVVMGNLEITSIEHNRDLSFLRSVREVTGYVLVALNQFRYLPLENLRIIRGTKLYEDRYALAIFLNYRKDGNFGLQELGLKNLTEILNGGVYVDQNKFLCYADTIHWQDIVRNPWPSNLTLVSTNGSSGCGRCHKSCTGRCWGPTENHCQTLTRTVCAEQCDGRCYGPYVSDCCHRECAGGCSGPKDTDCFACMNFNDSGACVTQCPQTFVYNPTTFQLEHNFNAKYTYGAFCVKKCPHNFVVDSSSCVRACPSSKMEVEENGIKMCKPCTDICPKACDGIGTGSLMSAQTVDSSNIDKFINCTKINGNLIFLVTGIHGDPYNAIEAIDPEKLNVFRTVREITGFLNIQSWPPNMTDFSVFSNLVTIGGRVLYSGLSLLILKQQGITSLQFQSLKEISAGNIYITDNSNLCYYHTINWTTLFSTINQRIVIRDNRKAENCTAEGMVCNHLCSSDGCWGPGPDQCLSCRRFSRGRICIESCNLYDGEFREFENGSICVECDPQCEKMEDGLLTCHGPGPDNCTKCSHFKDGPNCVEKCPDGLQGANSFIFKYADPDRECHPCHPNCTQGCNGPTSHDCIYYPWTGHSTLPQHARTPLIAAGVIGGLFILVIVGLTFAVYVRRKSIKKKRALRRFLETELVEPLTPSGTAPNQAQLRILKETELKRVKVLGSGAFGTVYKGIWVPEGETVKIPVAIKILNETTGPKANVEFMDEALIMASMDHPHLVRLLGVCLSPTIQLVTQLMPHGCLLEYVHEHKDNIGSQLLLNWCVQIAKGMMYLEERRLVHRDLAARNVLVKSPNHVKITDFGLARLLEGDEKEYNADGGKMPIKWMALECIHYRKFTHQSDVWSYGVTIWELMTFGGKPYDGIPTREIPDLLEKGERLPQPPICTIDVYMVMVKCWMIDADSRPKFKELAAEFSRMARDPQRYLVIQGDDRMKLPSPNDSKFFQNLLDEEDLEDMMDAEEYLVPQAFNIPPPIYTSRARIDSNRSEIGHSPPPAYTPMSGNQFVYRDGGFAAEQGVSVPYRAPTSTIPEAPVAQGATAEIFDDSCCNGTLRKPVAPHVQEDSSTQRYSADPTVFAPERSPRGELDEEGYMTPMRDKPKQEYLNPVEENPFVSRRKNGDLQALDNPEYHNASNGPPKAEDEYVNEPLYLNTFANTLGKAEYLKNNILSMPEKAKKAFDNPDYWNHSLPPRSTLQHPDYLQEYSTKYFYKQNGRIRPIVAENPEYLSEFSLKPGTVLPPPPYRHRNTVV
For assay [14] the target is unchanged. Conditions: at 10 µM.

Ephrin type-A receptor 4 (Homo sapiens), sequence (P54764 whole entry): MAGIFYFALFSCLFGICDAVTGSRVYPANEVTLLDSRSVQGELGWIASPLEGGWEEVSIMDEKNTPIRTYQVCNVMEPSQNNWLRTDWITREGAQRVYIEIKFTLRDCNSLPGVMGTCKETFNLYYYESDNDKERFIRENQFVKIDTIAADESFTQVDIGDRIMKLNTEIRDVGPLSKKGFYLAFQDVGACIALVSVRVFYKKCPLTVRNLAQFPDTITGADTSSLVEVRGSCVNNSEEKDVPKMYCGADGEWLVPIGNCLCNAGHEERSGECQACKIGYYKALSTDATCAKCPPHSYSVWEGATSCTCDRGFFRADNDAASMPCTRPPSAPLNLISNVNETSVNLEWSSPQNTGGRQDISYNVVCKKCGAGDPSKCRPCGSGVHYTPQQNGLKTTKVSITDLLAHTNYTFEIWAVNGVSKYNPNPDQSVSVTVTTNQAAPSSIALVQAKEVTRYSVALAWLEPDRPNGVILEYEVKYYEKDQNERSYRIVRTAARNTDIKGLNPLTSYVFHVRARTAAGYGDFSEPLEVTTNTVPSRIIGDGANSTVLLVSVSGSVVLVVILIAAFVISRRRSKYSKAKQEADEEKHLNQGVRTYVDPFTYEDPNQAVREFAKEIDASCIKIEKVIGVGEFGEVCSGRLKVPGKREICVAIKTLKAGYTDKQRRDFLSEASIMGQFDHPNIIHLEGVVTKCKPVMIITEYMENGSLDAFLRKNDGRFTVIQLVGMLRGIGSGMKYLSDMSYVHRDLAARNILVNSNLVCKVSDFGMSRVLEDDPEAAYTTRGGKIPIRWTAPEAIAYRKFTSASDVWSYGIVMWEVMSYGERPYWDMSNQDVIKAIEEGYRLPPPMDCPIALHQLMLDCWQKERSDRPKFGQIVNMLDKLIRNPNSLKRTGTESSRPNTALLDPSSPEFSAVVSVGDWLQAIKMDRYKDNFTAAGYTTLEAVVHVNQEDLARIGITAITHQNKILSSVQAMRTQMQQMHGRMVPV

As to `CC(=O)c1ccc(N2CCOCC2)cc1O`, the residual activity in assay [1] came to 94%; in assay [2], 104%; in [3], 101%; in [4] it was 101%; in assay [5], 90%; in [6] it was 100%. Also, the residual activity in assay [7] was 93%; in assay [8], 93%; in assay [9], 101%; in [10] it was 106%; in [11], 105% (inactive); in assay [12], 107%. In addition, the residual activity in assay [13] was 93%; in assay [14], 107%.
